Source: PubChem
3T3 cytotox – kills NIH 3T3 cells | NIH 3T3 viability, CellTiter-Glo ATP luminescence, 48-72 h | Potency, µM (highest dose often 96.7 µM), without a hit: at the top dose activity change, negative = cytotoxicity, hits mostly inhibitors | actives 4.3% (n = 94,000) | AID 1345082; further: on the % scale 0 is the no-effect control and ±100 the full control effect; nearly all actives have a fitted effect of over 55% in size
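Viability of NIH 3T3 cells after 48 or 72 hr compound treatment at 37 °C was assessed by CellTiter-Glo, with luminescence imaged following a 10 min room-temperature step.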
HEK293 tox – HEK 293 cell cytotoxicity; AID 1345083; actives 6.6% (n = 94,000); HEK 293 viability, ATP luminescence (CellTiter-Glo), 48-72 h; Potency, µM (titrated, usually from 115 µM), for the others: at the highest dose activity change, negative = cytotoxicity, usual class: inhibitors; further: on the % scale 0 is the no-effect control and ±100 the full control effect; nearly all actives have a fitted effect of over 60% in size
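Read-out: CellTiter-Glo ATP luminescence. Cells: HEK 293, 250 cells/well. Exposure: 48 or 72 hr, 37 degree Celsius.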
hNpr1 antagonist – blocks ANP-stimulated signaling of human Npr1 receptor | P16066 | HEK293 hNpr1 GloSensor cGMP, ANP-stimulated luminescence | Potency, µM (doses to about 46.3 µM), for inactives: top-dose activity change, negative = inhibition, actives largely listed as inhibitors | actives 1.6% (n = 76,000) | AID 1347048; calls by dose curve; further: on the % scale 0 is the no-effect control and ±100 the full control effect; nearly all actives have a fitted effect of over 60% in size
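HEK293 cells stably expressing human Npr1 and cGMP GloSensor pGS-40F, loaded 2 h with 2% GloSensor reagent, given compound 30 min at room temperature. Luminescence read before and 20 min after 0.1 nM hNppA.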
FLuc inh-1 – Photinus pyralis luciferase inhibition. AID 1347043. P08659. purified P. pyralis luciferase, luminescence, biochemical. actives 2.5% (n = 76,000). Potency, µM (series often up to 115 µM), hits mostly inhibitors; further: on the % scale 0 is the no-effect control and ±100 the full control effect; nearly all actives have a fitted effect of over 65% in size
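Purified 10nM P. pyralis luciferase with 10uM D-luciferin and 10uM ATP in 50mM Tris acetate pH 7.5, 10mM Mg acetate, 0.01% Tween-20, 0.05% BSA. qHTS titration; luminescence read by CCD imager.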
FLuc SDR no ATP – firefly luciferase binding stabilization, ATP absent; shares compounds with FLuc inh-1; Purified FLuc-C-HiBiT, Nano-Glo HiBiT luminescence, no ATP; Potency, µM (series often up to 32.7 µM), for inactives: at the top dose activation (signal gain), most hits filed as activators; actives 7.8% (n = 1,300); AID 1963318; further: nearly all actives have a fitted effect of over 55% in size
FLuc SDR ATP – firefly luciferase binding stabilization, ATP added | shares compounds with FLuc inh-1 | purified FLuc-C-HiBiT + ATP, HiBiT complementation luminescence | Potency, µM (top dose mostly 32.7 µM), for the others: top-dose activation (gain of signal), hits mostly activators | actives 8.7% (n = 1,300);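 further: signal reports ligand binding via conformational change of the enzyme rather than luciferase catalysis; % of control where 0% means no effect; nearly all actives have a fitted effect of over 55% in size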
FLuc inh-2 – firefly luciferase enzyme inhibition. shares compounds with FLuc inh-1. purified FLuc-C-HiBiT enzyme, luciferin luminescence. Potency, µM (series often up to 32.7 µM), inactives show top-dose activity change, negative = inhibition, actives largely listed as inhibitors. actives 42% (n = 1,300); further: on the % scale 0 is the no-effect control and ±100 the full control effect; nearly all actives have a fitted effect of over 70% in size
Npr1 antag conf – confirmation of human Npr1 natriuretic peptide receptor antagonists; shares compounds with hNpr1 antagonist; HEK293 hNpr1 cGMP GloSensor luminescence, ANP-stimulated; Potency, µM (highest dose often 57.6 µM), for inactives: top-dose activity change, negative = inhibition, usual class: inhibitors; actives 76% (n = 1,400); AID 1347044; calls by dose curve; further: nearly all actives have a fitted effect of over 70% in size
Npr2 selectivity – selectivity test of Npr1 antagonists against human Npr2; shares compounds with hNpr1 antagonist; HEK293 hNpr2 GloSensor cGMP luminescence, CNP-stimulated; Potency, µM (highest dose often 57.6 µM), for the others: at the highest dose activity change, negative = inhibition, most hits filed as inhibitors; actives 67% (n = 1,400); calls by dose curve; further: nearly all actives have a fitted effect of over 70% in size
FLuc counter – counter-screen for Npr1 antagonists: firefly luciferase inhibitors; shares compounds with hNpr1 antagonist; purified FLuc enzyme, luminescence, Km substrate; Potency, µM (top dose mostly 57.6 µM), for inactives: at the highest dose activity change, negative = inhibition, actives largely listed as inhibitors; actives 0.7% (n = 1,400); further: 0% is about no effect
GloSensor ctrl – control cell line activity, Npr1 antagonist counter-screen; HEK293 GloSensor cGMP, SNP-stimulated, luminescence; actives 69% (n = 1,400); shares compounds with hNpr1 antagonist; Potency, µM (titrated, usually from 57.6 µM), without a hit: at the top dose activity change, negative = inhibition, hits mostly inhibitors; calls by dose curve; further: on the % scale 0 is the no-effect control and ±100 the full control effect; nearly all actives have a fitted effect of over 70% in size
Starred values were filed as active, the others as inactive; i = inactive; ? = inconclusive; · = no result shown; [ ] = dose if it differs, or a comment. Hits are enriched below; roughly 11% of the tested compounds scored in any of these assays. Unless noted, the call rests on the fitted dose curve; in most records, active means well fitted curve in the direction sought with a large enough effect; inconclusive means small, poorly fitted or top-dose-only effect, or another doubt; inactive means no such curve, though single readings can be large; an effect the other way counts as inactive or inconclusive. Potency means the concentration at half of the fitted maximal effect.

SMILES	3T3 cytotox	HEK293 tox	hNpr1 antagonist	FLuc inh-1	FLuc SDR no ATP	FLuc SDR ATP	FLuc inh-2	Npr1 antag conf	Npr2 selectivity	FLuc counter	GloSensor ctrl
Cc1nc(-c2ccc(N(C)C)cc2)cc([C@H]2CN3CC[C@H]2C[C@@H]3CNC(=O)c2ccco2)n1	?	?	-3%	?	·	·	·	·	·	·	·
COc1cc2c(cc1OCC1CC1)NC(=O)C21CCN(C(=O)c2cccc(O)c2)CC1	-22%[138 µM]	?	4%[70.6 µM]	i	·	·	·	·	·	·	·
c1ccc(CN2CCCC3(CC(c4ccccn4)=NO3)C2)nc1 (stereo not given)	-3%	-4%	·	·	·	·	·	·	·	·	·
COc1cccc(Nc2cc3c(cn2)CN(C)CCN3)c1	?	?	-18%[70.6 µM]	4.5µM*	20%[65.7 µM]	15%[65.7 µM]	23µM*	·	·	·	·
Cc1ccccc1Cn1cccc(C(=O)Nc2nc3ccccc3s2)c1=O	·	·	·	·	?	?	0.88µM*	·	·	·	·
Cc1ccc(C)c(S(=O)(=O)N2[C@H]3CC[C@@H]2c2cnc(-c4ccccc4)nc2C3)c1	-17%	-41%	?	i	·	·	·	·	·	·	·
COc1ccc(CC(=O)N2CCC3(CC2)c2nccn2-c2ccccc2CN3C)cc1	?	-7%	?	i	·	·	·	?	?	1%	0%
COc1ccc(C(=O)N2[C@H]3CC[C@@H]2c2cnc(-c4ccc(F)cc4)nc2C3)cc1F	-11%	0%	?	i	·	·	·	·	·	·	·
c1nc(N2C[C@@H](c3ccc4c(c3)OCO4)[C@@H]3[C@H]2C2CCN3CC2)c2[nH]cnc2n1	-10%	-6%	0%	i	13%	10%	3%	·	·	·	·
Cc1nc(-c2ccccc2Br)cc([C@H]2CN3CC[C@H]2C[C@@H]3CNC(=O)CSCC(=O)O)n1	1%	-28%	0%	i	·	·	·	·	·	·	·
CC(C)(C)CC(=O)N1C[C@@H]2C[C@H](C1)c1ccc(NC(=O)Nc3cccc(F)c3)c(=O)n1C2	?	?	5%	14µM*	14%	8%	-15%	·	·	·	·
COc1cc2c(cc1Oc1ccccc1)NC(=O)C21CCN(Cc2cccc(O)c2)CC1	22µM*	?	?	i	·	·	·	40µM*	?	2%[86.2 µM]	31µM*
CN1Cc2ccccc2-n2ccnc2C12CCN(C(=O)C1(c3ccccc3)CC1)CC2	-5%	?	?	i	·	·	·	?	?	-1%	14%
COc1cc2c(cc1OCc1ccccc1)NC(=O)C21CCN(c2ccccn2)CC1	-21%[138 µM]	?	?	i	·	·	·	?	?	-3%[86.2 µM]	?
Cc1ccc(C(=O)NC[C@H]2C[C@@H]3CCN2C[C@@H]3c2cc(-c3ccccc3)nn2C)cc1	?	?	5%[70.6 µM]	i	·	·	·	·	·	·	·
